This is an account of results in PubChem BioAssay (EPA / NIEHS).

Activity calls are given as the source filed them. The calls were made as follows: active = hit-call score of the fitted dose curve at least 0.9, where 1 is the maximum; inactive = score below 0.9.

The first experiment can be described thus: ATG_GRE_CIS: Attagene CIS-FACTORIAL HepG2 Assay for human Glucocorticoid Response Elements (GRE) (AID 2282947). Particulars: HepG2 GRE cis-reporter, Attagene multiplex mRNA; actives raise or lower the signal. The method in brief:
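HepG2 cells transiently transfected with multiple cis-promoter reporter units measure endogenous TF activity; 24 h compound exposure. Reporter mRNA quantified by RT-PCR, FAM labelling, HpaI digestion and capillary electrophoresis; bidirectional fit vs DMSO baseline.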
On to `CCOC(=O)Cc1cccc2ccccc12`, for which the compound was classed as inactive.
Consider `C[C@]12C=CC(=O)C=C1CC[C@@H]1[C@@H]2[C@@H](O)C[C@@]2(C)[C@H]1CC[C@]2(O)C(=O)CO`, for which the AC50 was 0.394 µM (active).
Turning to `CCC(C)OC(=O)c1ccc(O)cc1` (stereo not drawn), the compound was classed as inactive.
The same measure, in the same setting: next, `C=CC(C)(CCC=C(C)C)OC(=O)CC(C)C` (stereo not drawn): “inactive”.
Take `ON(Cc1ccccc1)Cc1ccccc1`: the outcome was inactive.
Turning to `NC(=O)OCC(COC(N)=O)c1ccccc1`, the compound was classed as inactive.
Still for that read-out and setting: the result for `COC(=O)/C=C\C(=O)O` reads “inactive”; that for `O=C1CCC(=O)N1Cl`, “inactive”.

A further experiment is described as follows: ATG_ISRE_CIS: Attagene CIS-FACTORIAL HepG2 Assay for human Interferon Regulatory Factor 1 (IRF1) binding to an Interferon-Stimulated Response Element (ISRE) (AID 2282948). Particulars: HepG2 ISRE cis-reporter (Attagene), mRNA transcription readout; actives raise or lower the signal. Summed up:
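Transfected HepG2 (multiple reporter transcription units, cis elements) dosed 24 h. RNA → oligo(dT) RT → PCR → 6-FAM primer extension → HpaI → CE. DMSO = negative control/baseline.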
As for `C=CC(=O)NC(C)(C)CS(=O)(=O)O`, the outcome was inactive.
Still for that read-out and setting: the result for `O=C1CCCC(=O)O1` reads “inactive”; that for `Cc1c(C)c([N+](=O)[O-])c(C(C)(C)C)c([N+](=O)[O-])c1C`, “inactive”.
For `CCOc1ccc(N)c([N+](=O)[O-])c1`, the call was inactive.
The same measure, in the same setting: the result for `COC=O` reads “inactive”; that for `N#[N+]c1ccc2c(S(=O)(=O)[O-])cccc2c1O`, “inactive”.
`Cc1cc(C)c(C)c(O)c1`: the call was inactive.
Same read-out and setting: next, `CCCCCCC1(C)CCC(=O)O1` (stereo not drawn): “inactive”; `Cc1cccc(C(=O)O)c1`: “inactive”.
Same read-out and setting: the result for `CC/C=C\CCOC(=O)CCCCC` reads “inactive”; that for `O=S1(=O)OC(c2ccc(O)cc2)(c2ccc(O)cc2)c2ccccc21`, “inactive”.
Regarding `O=C1C(N(CO)C(=O)NCO)N(CO)C(=O)N1CO` (stereo not drawn), the compound was called inactive.
Take `CC(CC=O)c1ccccc1` (stereo not drawn): the AC50 was 56.1 µM (active).
For `CC(C)CCCC(C)CC=O` (stereo not drawn), the compound was classed as inactive.
In the case of `CCN(Cc1cccc(S(=O)(=O)O)c1)c1ccc(C(=C2C=CC(=[N+](CC)Cc3cccc(S(=O)(=O)[O-])c3)C=C2)c2ccccc2)cc1`, the outcome was inactive.
Consider `CCO[Si](CCCN=C=O)(OCC)OCC`, for which the outcome was inactive.
Same read-out and setting: next, `O=S(=O)(Oc1ccc(Cl)cc1Cl)c1ccccc1`: “inactive”; `Cc1ccc(C(C)(C)C)cc1`: “inactive”.
On the same count and under the same terms, next, `CC1=CC[C@H](C(C)C)C=C1`: “inactive”; `CC(C)=CCC[C@H](C)CCO`: “inactive”; `COC(=O)c1c(C)cc(O)c(C)c1O`: “inactive”.
On the same count and under the same terms, the result for `CCC(C)(C)C1CCCCC1OC(C)=O` (stereo not drawn) reads “inactive”.
With `N#CCc1ccc(Cl)cc1Cl`, the call was inactive.
In the case of `O=CN1CCCCC1`, the call was inactive.
`CCN(CC#N)c1cccc(C)c1`: the result was inactive.
`CC(C)(C)C(=O)CCc1ccc(Cl)cc1`: the call was inactive.
For `CCCCC/C=C\C/C=C\CCCCCCCC(=O)OC`, the AC50 was 80.7 µM (active).
As to `C=C(C)[C@H]1CC=C(C)CC1`, the result was inactive.
The same measure, in the same setting: next, `N[C@H]1C(O)O[C@H](CO)[C@H](O)[C@@H]1O` (stereo partly drawn): “inactive”.

A further experiment is described as follows: ATG_M_32_CIS: Attagene CIS-FACTORIAL HepG2 Assay for M32 Transcription Factor (Internal Marker) (AID 2282949).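 Also: background control marker of the multiplexed CIS panel rather than a real target.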 The note with it: HepG2 Attagene cis-factorial M32 reporter, mRNA; actives raise or lower the signal. Summed up: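 Following 24 h chemical exposure of HepG2 cells transiently expressing cis-promoter reporter constructs, reporter transcript levels were determined by RT-PCR with fluorescent labelling and capillary electrophoresis, then fitted bidirectionally against DMSO.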
Consider `C=CC(=O)NC(C)(C)CS(=O)(=O)O`, for which the call was inactive.
Same read-out and setting: next, `O=C1CCCC(=O)O1`: “inactive”; `Cc1c(C)c([N+](=O)[O-])c(C(C)(C)C)c([N+](=O)[O-])c1C`: “inactive”.
Still for that read-out and setting: next, `CCOc1ccc(N)c([N+](=O)[O-])c1`: “inactive”; `CCOC(=O)Cc1cccc2ccccc12`: “inactive”; `COC=O`: “inactive”.
On the same count and under the same terms, the result for `C[C@]12C=CC(=O)C=C1CC[C@@H]1[C@@H]2[C@@H](O)C[C@@]2(C)[C@H]1CC[C@]2(O)C(=O)CO` reads “inactive”.
As for `CCC(C)OC(=O)c1ccc(O)cc1` (stereo not drawn), the compound was called inactive.
For the compound `CC1=CC[C@H]2C[C@@H]1C2(C)C`, the result was inactive.
Same read-out and setting: the result for `N#[N+]c1ccc2c(S(=O)(=O)[O-])cccc2c1O` reads “inactive”; that for `Cc1cc(C)c(C)c(O)c1`, “inactive”.
Take `CCCCCCC1(C)CCC(=O)O1` (stereo not drawn): the outcome was inactive.
Still for that read-out and setting: the result for `Cc1cccc(C(=O)O)c1` reads “inactive”; that for `C=CC(C)(CCC=C(C)C)OC(=O)CC(C)C` (stereo not drawn), “inactive”; that for `CC/C=C\CCOC(=O)CCCCC`, “inactive”.
Same read-out and setting: next, `O=S1(=O)OC(c2ccc(O)cc2)(c2ccc(O)cc2)c2ccccc21`: “inactive”; `O=C1C(N(CO)C(=O)NCO)N(CO)C(=O)N1CO` (stereo not drawn): “inactive”.
Same read-out and setting: the result for `CC(CC=O)c1ccccc1` (stereo not drawn) reads “inactive”; that for `CC(C)CCCC(C)CC=O` (stereo not drawn), “inactive”; that for `CCN(Cc1cccc(S(=O)(=O)O)c1)c1ccc(C(=C2C=CC(=[N+](CC)Cc3cccc(S(=O)(=O)[O-])c3)C=C2)c2ccccc2)cc1`, “inactive”.
For `CCO[Si](CCCN=C=O)(OCC)OCC`, the result was inactive.
The same measure, in the same setting: next, `O=S(=O)(Oc1ccc(Cl)cc1Cl)c1ccccc1`: “inactive”; `Cc1ccc(C(C)(C)C)cc1`: “inactive”.
The same measure, in the same setting: next, `ON(Cc1ccccc1)Cc1ccccc1`: “inactive”.
In the case of `CC1=CC[C@H](C(C)C)C=C1`, the call was inactive.
The same measure, in the same setting: next, `CC(C)=CCC[C@H](C)CCO`: “inactive”.
The same measure, in the same setting: the result for `COC(=O)c1c(C)cc(O)c(C)c1O` reads “inactive”; that for `CCC(C)(C)C1CCCCC1OC(C)=O` (stereo not drawn), “inactive”.
On the same count and under the same terms, next, `N#CCc1ccc(Cl)cc1Cl`: “inactive”; `O=CN1CCCCC1`: “inactive”.
`CCN(CC#N)c1cccc(C)c1`: the outcome was inactive.
On the same count and under the same terms, next, `CC(=O)OCc1ccco1`: “inactive”; `CC(C)(C)C(=O)CCc1ccc(Cl)cc1`: “inactive”.
As to `NC(=O)OCC(COC(N)=O)c1ccccc1`, the result was inactive.
For `COC(=O)/C=C\C(=O)O`, the compound was classed as inactive.
With `C1=Cc2ccccc2C1`, the outcome was inactive.
With `CCCCC/C=C\C/C=C\CCCCCCCC(=O)OC`, the call was inactive.
For `O=C1CCC(=O)N1Cl`, the compound was classed as inactive.
Take `C=C(C)[C@H]1CC=C(C)CC1`: the result was inactive.
For the compound `N[C@H]1C(O)O[C@H](CO)[C@H](O)[C@@H]1O` (stereo partly drawn), the call was inactive.

Another experiment can be described thus: ATG_M_06_CIS: Attagene CIS-FACTORIAL HepG2 Assay for M06 Transcription Factor (Internal Marker) (AID 2282950). The note with it: HepG2 Attagene CIS-FACTORIAL M06 internal marker reporter; actives raise or lower the signal. The method in brief:
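Serves as a background control readout. Transfected HepG2 exposed to compounds for 24 h, then reporter transcripts quantified by fluorescent RT-PCR and capillary electrophoresis. Both directions fitted against DMSO baseline.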
In the case of `C=CC(=O)NC(C)(C)CS(=O)(=O)O`, the compound was classed as inactive.
The same measure, in the same setting: next, `O=C1CCCC(=O)O1`: “inactive”.
For the compound `Cc1c(C)c([N+](=O)[O-])c(C(C)(C)C)c([N+](=O)[O-])c1C`, the result was inactive.
The same measure, in the same setting: next, `CCOc1ccc(N)c([N+](=O)[O-])c1`: “inactive”; `CCOC(=O)Cc1cccc2ccccc12`: “inactive”.
`COC=O`: the call was inactive.
Consider `C[C@]12C=CC(=O)C=C1CC[C@@H]1[C@@H]2[C@@H](O)C[C@@]2(C)[C@H]1CC[C@]2(O)C(=O)CO`, for which the call was inactive.
On the same count and under the same terms, next, `CCC(C)OC(=O)c1ccc(O)cc1` (stereo not drawn): “inactive”; `CC1=CC[C@H]2C[C@@H]1C2(C)C`: “inactive”; `N#[N+]c1ccc2c(S(=O)(=O)[O-])cccc2c1O`: “inactive”.
Regarding `Cc1cc(C)c(C)c(O)c1`, the result was inactive.
As for `CCCCCCC1(C)CCC(=O)O1` (stereo not drawn), the outcome was inactive.
Same read-out and setting: next, `Cc1cccc(C(=O)O)c1`: “inactive”; `C=CC(C)(CCC=C(C)C)OC(=O)CC(C)C` (stereo not drawn): “inactive”.
With `CC/C=C\CCOC(=O)CCCCC`, the compound was classed as inactive.
In the case of `O=S1(=O)OC(c2ccc(O)cc2)(c2ccc(O)cc2)c2ccccc21`, the compound was classed as inactive.
Still for that read-out and setting: next, `CC(CC=O)c1ccccc1` (stereo not drawn): “inactive”; `CC(C)CCCC(C)CC=O` (stereo not drawn): “inactive”; `CCN(Cc1cccc(S(=O)(=O)O)c1)c1ccc(C(=C2C=CC(=[N+](CC)Cc3cccc(S(=O)(=O)[O-])c3)C=C2)c2ccccc2)cc1`: “inactive”.
With `CCO[Si](CCCN=C=O)(OCC)OCC`, the result was inactive.
Still for that read-out and setting: next, `Cc1ccc(C(C)(C)C)cc1`: “inactive”; `ON(Cc1ccccc1)Cc1ccccc1`: “inactive”.
The same measure, in the same setting: next, `CC1=CC[C@H](C(C)C)C=C1`: “inactive”; `CC(C)=CCC[C@H](C)CCO`: “inactive”; `CCC(C)(C)C1CCCCC1OC(C)=O` (stereo not drawn): “inactive”.
For `N#CCc1ccc(Cl)cc1Cl`, the call was inactive.
Same read-out and setting: next, `O=CN1CCCCC1`: “inactive”.
On the same count and under the same terms, the result for `CCN(CC#N)c1cccc(C)c1` reads “inactive”; that for `CC(=O)OCc1ccco1`, “inactive”.
For the compound `CC(C)(C)C(=O)CCc1ccc(Cl)cc1`, the compound was classed as inactive.
The same measure, in the same setting: next, `NC(=O)OCC(COC(N)=O)c1ccccc1`: “inactive”.
In the case of `COC(=O)/C=C\C(=O)O`, the call was inactive.
Same read-out and setting: next, `C1=Cc2ccccc2C1`: “inactive”.
For `O=C1CCC(=O)N1Cl`, the call was inactive.
As for `C=C(C)[C@H]1CC=C(C)CC1`, the result was inactive.
For the compound `N[C@H]1C(O)O[C@H](CO)[C@H](O)[C@@H]1O` (stereo partly drawn), the compound was called inactive.
